High-throughput results: PubChem BioAssay, National Center for Advancing Translational Sciences (NCATS)
Only a selection was taken, and hits are over-represented in it overall.
TDP1 cell noCPT = qHTS for Inhibitors of human tyrosyl-DNA phosphodiesterase 1 (TDP1): qHTS in cells in absence of CPT. DT40 Tdp1-/- hTDP1 cells, no CPT, ATP luminescence, 48 h. Potency, µM (titrated, usually from 46.2 µM), inactives show top-dose activity change, negative = growth inhibition, actives largely listed as inhibitors. hit rate 15% among 420,000; note: potency is the fitted concentration of half-maximal effect; nearly all actives have a fitted effect of over 55% in size
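Cells were dispensed at 400 per well, compounds added by pin tool, plates incubated ≥48 hr at 37 °C, then CellTiter-Glo added for 30 min at room temperature before luminescence reading. Line: DT40 Tdp1-/- complemented with hTDP1; camptothecin omitted.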
HT1080-NT tox = kills 2HG-producing HT-1080-NT fibrosarcoma cells; hit rate 1.6% among 360,000; AID 686970; HT-1080-NT fibrosarcoma viability, CellTiter-Glo ATP luminescence, 48 h; Potency, µM (titrated, usually from 46.1 µM), for the others: at the top dose activity, negative = less viability, actives largely listed as cytotoxic;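 note: NT is the 2HG producing partner of a matched IDH1 knockdown line; potency is the fitted concentration of half-maximal effect; 0% = DMSO-treated cells and -100% = media-only wells without cells; nearly all actives have a fitted effect of over 55% in size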
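Luminescent CellTiter-Glo readout after 48 hours of compound exposure at 37 degrees C defined viability of HT-1080-NT cells. Activity was normalized to DMSO wells and cell-free media wells; concentration-response curves were fitted and assigned curve classes.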
12-LOX inh = blocks human arachidonate 12S-lipoxygenase | hit rate 1.1% among 580,000 | purified 12hLO, xylenol orange hydroperoxide absorbance | P18054 | AID 1671190 | Potency, µM (highest dose often 108 µM), for inactives: top-dose activity change, negative = inhibition, most hits filed as inhibitors; note: potency is the fitted concentration of half-maximal effect
Target sequence (P18054 whole entry, looked up): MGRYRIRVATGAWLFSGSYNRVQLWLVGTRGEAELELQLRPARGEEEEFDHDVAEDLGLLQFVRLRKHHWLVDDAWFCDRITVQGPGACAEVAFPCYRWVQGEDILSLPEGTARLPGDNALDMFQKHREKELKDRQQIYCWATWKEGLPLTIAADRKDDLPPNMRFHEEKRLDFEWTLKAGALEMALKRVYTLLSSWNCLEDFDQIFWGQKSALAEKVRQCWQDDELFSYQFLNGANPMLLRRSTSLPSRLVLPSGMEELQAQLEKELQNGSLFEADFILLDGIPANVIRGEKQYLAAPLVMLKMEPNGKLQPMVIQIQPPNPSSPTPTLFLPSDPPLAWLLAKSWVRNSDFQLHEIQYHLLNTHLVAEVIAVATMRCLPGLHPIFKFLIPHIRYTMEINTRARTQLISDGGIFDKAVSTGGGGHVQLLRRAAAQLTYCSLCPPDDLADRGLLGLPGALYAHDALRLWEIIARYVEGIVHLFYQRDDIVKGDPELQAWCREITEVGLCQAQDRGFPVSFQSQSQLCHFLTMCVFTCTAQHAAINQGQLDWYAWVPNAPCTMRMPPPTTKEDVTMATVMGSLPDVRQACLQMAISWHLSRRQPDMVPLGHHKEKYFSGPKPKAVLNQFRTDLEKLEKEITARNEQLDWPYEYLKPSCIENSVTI
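Purified human 12hLO at 150 nM in 25 mM Hepes, 0.01% Triton X-100, pH 7.0, preincubated 15 min at room temperature with compound. Reaction started with 40 uM arachidonic acid, 30 min at room temperature. Hydroperoxide measured by Fe-xylenol orange, 573/405 nm absorbance ratio.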
IL1B secr inh = blocks inflammasome-driven IL-1 beta release. THP-1 LPS/ATP IL-1B secretion, AlphaLISA, 16 h; hits give low values. hit rate 4.7% among 360,000. activity change, % at 57.5 µM; in the data active = activity change below about -50%; inconclusive = mostly about -30% to -49%
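Secreted IL-1B measured by AlphaLISA bead assay after 16 h compound exposure of THP-1 cells; compounds (final up to 57.5 uM) added 1 h before LPS (250 ng/mL) and ATP (1.25 mM) stimulation; lower signal means less secretion.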
HT1080 IDH1KD tx = toxicity to HT-1080 IDH1 knockdown cells (counter line). hit rate 2% among 360,000. HT-1080 IDH1 knockdown viability, ATP luminescence, 48 h. Potency, µM (highest dose often 46.1 µM), for the others: at the top dose activity, negative = toxicity, most hits filed as cytotoxic. AID 686971;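 note: potency is the fitted concentration of half-maximal effect; 0% = DMSO wells and -100% = cell-free medium wells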
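Knockdown cells (IDH1KD HT-1080) received compounds 2 h after plating at 750 cells/well and were kept 48 h at 37 °C in 5% FBS RPMI. A CellTiter-Glo luminescence read gave % activity for curve fitting.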
TDP1 cell CPT = DT40-hTDP1 cell growth loss with CPT | Potency, µM (titrated, usually from 46.2 µM), for inactives: at the top dose activity change, negative = growth inhibition, actives largely listed as inhibitors | chicken DT40 Tdp1-/-;hTDP1 cells + 20 nM CPT, ATP luminescence, 48 h | AID 686979 | hit rate 12% among 420,000; note: potency is the fitted concentration of half-maximal effect; nearly all actives have a fitted effect of over 55% in size
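Chicken DT40 Tdp1-/- cells stably complemented with human TDP1 were seeded at 400 cells/well in medium containing 20 nM camptothecin, exposed to pin-transferred compounds, and grown at 37 °C for at least 48 hr. Viability was read as ATP luminescence.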
Numbers without * were called inactive; [ ] = remark or other dose. Unless noted, calls come from the whole dose curve; as a rule, active = well fitted curve in the direction sought with a large enough effect; inconclusive = small, poorly fitted or top-dose-only effect, or another doubt; inactive = no such curve, though single readings can be large; an effect the other way counts as inactive or inconclusive. Unless noted, % is set by controls: 0 for no effect and ±100 for the full control effect.

For Cc1ccc(NC(=O)C(C)c2ccc(-c3ccccc3)c(F)c2)cc1 (configuration not stated) the results were TDP1 cell noCPT 7.3µM*, HT1080-NT tox 16µM*, 12-LOX inh 428%, IL1B secr inh -9, HT1080 IDH1KD tx 13µM* and TDP1 cell CPT inconclusive.
Screening CC(=O)N1CCC(Cc2ccc(C(=O)Nc3ccc(C)cc3)cc2)CC1 returned 12-LOX inh 44%.
Cc1ccc(S(=O)(=O)N2c3ccccc3-c3c(ssc3=S)C2(C)C)cc1 was read as TDP1 cell noCPT inconclusive, HT1080-NT tox -3%, 12-LOX inh inconclusive, IL1B secr inh -5, HT1080 IDH1KD tx inconclusive and TDP1 cell CPT inconclusive.
Cn1nnnc1SCCCNCc1cc(Cl)ccc1OCc1ccccc1 was read as TDP1 cell noCPT inconclusive, 12-LOX inh -10% and TDP1 cell CPT inconclusive.
Screening CCOC(=O)Cc1ccc(NC(=O)Nc2nnc(N3CCCCC3C)s2)cc1 (configuration not stated) returned TDP1 cell noCPT 12µM*, 12-LOX inh 6% and TDP1 cell CPT 12µM*.
`COc1cccc(NC(=O)c2cccc(S(=O)(=O)N3CCN(Cc4ccccc4)CC3)c2)c1` gave TDP1 cell noCPT inconclusive, HT1080-NT tox -3%, 12-LOX inh -13%, IL1B secr inh inconclusive, HT1080 IDH1KD tx -5% and TDP1 cell CPT inconclusive.
`O=C(Nc1ccc(OCc2ccccc2Cl)cc1)c1ccc(C(F)(F)F)cc1` gave 12-LOX inh -12%.
Screening O=C(C1CCCCC1)N(Cc1cccnc1)c1nc2c(F)cc(F)cc2s1 returned TDP1 cell noCPT 15µM*, 12-LOX inh -43% and TDP1 cell CPT 21µM*.
Screening CCn1c(CSc2nc3ccccc3s2)nc2ccccc21 returned TDP1 cell noCPT 16µM*, HT1080-NT tox 6%, 12-LOX inh 0%, IL1B secr inh -12, HT1080 IDH1KD tx 0% and TDP1 cell CPT inconclusive.
For CCc1ccc(NC(=O)N(C)CC2CCOC2)cc1 (configuration not stated) the results were 12-LOX inh 5%.
For Cc1ccc(Cl)cc1N1CCN(C(=O)c2ccc3nc(N4CCC(C)CC4)sc3c2)CC1 the results were TDP1 cell noCPT 21µM*, 12-LOX inh 0% and TDP1 cell CPT 21µM*.
Screening COc1ccc(CCNc2cc(C)nc3c(-c4ccccc4)cnn23)cc1OC returned TDP1 cell noCPT 29µM*, HT1080-NT tox -20%, 12-LOX inh 1%, IL1B secr inh inconclusive, HT1080 IDH1KD tx inconclusive and TDP1 cell CPT inconclusive.
For COc1ccccc1-c1nc2nccc(-c3ccco3)n2n1 the results were 12-LOX inh 13%.
Screening CCNC(=O)COC(=O)c1cc(-c2ccc(F)cc2)nc2ccccc12 returned 12-LOX inh -4%.
COCc1c(C(=O)N2CCN(C3CCCC3)CC2)cnn1-c1nccc(-c2cccs2)n1 was read as TDP1 cell noCPT -22%, 12-LOX inh 5% and TDP1 cell CPT -1%[9.04 µM].
`Cc1ccc(C)c(Nc2cc(C(=O)NCCCN(C)C3CCCCC3)c3ccccc3n2)c1` gave TDP1 cell noCPT 15µM*, 12-LOX inh inconclusive and TDP1 cell CPT inconclusive.
`CCOC(=O)C1=C(C)N=C2SC=C(CC(=O)NCC3CCCO3)N2C1c1ccc(Cl)cc1` (configuration not stated) gave 12-LOX inh 16%.
Screening CC(=O)NC(c1ccc(F)c(F)c1)c1nc(-c2ccc(F)c(Cl)c2)cs1 (configuration not stated) returned TDP1 cell noCPT -30%, HT1080-NT tox -12%, 12-LOX inh -24%, IL1B secr inh -21, HT1080 IDH1KD tx -8% and TDP1 cell CPT inconclusive.
For O=C1C[C@H]2C=CCc3cccc(c32)CN1Cc1ccc(Br)cc1 the results were TDP1 cell noCPT 11µM* and TDP1 cell CPT inconclusive.
`CCN(CC(=O)NC(C)C)S(=O)(=O)N1CCCC(C)C1` (configuration not stated) gave 12-LOX inh 8%.
`CCOC(=O)C1=C(C)Nc2[nH]c(=O)[nH]c(=O)c2C1c1cccs1` (configuration not stated) gave TDP1 cell noCPT -2%, HT1080-NT tox 0%, 12-LOX inh -36%, IL1B secr inh 15, HT1080 IDH1KD tx 4% and TDP1 cell CPT 8%.
COCCN(CCOC)C(=O)c1cc(-c2ccc(C)cc2)nc2ccccc12 was read as 12-LOX inh 9%.
CCN(CC(=O)Nc1ccc2c(c1)OCCO2)C(=O)COc1ccc(C(C)=O)cc1 was read as TDP1 cell noCPT -3%, HT1080-NT tox 5%, 12-LOX inh -2%, IL1B secr inh 30, HT1080 IDH1KD tx 9% and TDP1 cell CPT 7%.
CCOc1ccc(CC(=O)N2CCN(C(=O)c3nnn4c3COC(c3ccc(C)cc3)C4)CC2)cc1 (configuration not stated) was read as 12-LOX inh 29%.
For CCOc1ccc(-c2ccc(/C=C3/C(=N)N4C=CSC4=NC3=O)o2)c([N+](=O)[O-])c1 the results were TDP1 cell noCPT inconclusive, HT1080-NT tox 2%, 12-LOX inh -9%, IL1B secr inh 7, HT1080 IDH1KD tx -3% and TDP1 cell CPT 21µM*.
Screening Cc1ccc(C)c(S(=O)(=O)c2cn(Cc3ccccc3)c3cc(F)c(F)cc3c2=O)c1 returned TDP1 cell noCPT inconclusive, 12-LOX inh -22% and TDP1 cell CPT inconclusive.
`Cc1ccc(NC(=O)Cn2cc(C(=O)c3ccco3)c3ccccc32)cc1` gave TDP1 cell noCPT 15µM*, 12-LOX inh -6% and TDP1 cell CPT inconclusive.
`CCn1c(SCC(=O)Nc2cccc(NC(=O)c3ccco3)c2)nnc1-c1cccs1` gave TDP1 cell noCPT 16µM*, HT1080-NT tox -2%, 12-LOX inh -19%, IL1B secr inh -13, HT1080 IDH1KD tx -4% and TDP1 cell CPT inconclusive.
For CC1=CC(C)(C)N(C(=O)CSc2nnc(-c3ccc(C)cc3)o2)c2ccc(C)cc21 the results were TDP1 cell noCPT 18µM*, HT1080-NT tox -2%, 12-LOX inh -1%, IL1B secr inh 5, HT1080 IDH1KD tx -7% and TDP1 cell CPT inconclusive.
For COC(=O)[C@]1(CC(C)C)N[C@H](c2ccc(-c3ccc4c(c3)OCO4)cc2)[C@@H]2C(=O)N(C)C(=O)[C@@H]21 the results were TDP1 cell noCPT inconclusive, HT1080-NT tox 21%, 12-LOX inh -31%, IL1B secr inh 21, HT1080 IDH1KD tx 8% and TDP1 cell CPT inconclusive.
